Consider 39 compounds from PubChem BioAssay AID720519 (National Center for Advancing Translational Sciences (NCATS), 2013).

The structures appear in SMILES notation. Results filed as inconclusive are left out. A call without a number means that no potency is given here. Active and inactive are the calls of the source. Calls come from the whole dose curve; as a rule, active = well fitted activation curve with a large enough effect; inconclusive = small, poorly fitted or top-dose-only effect; inactive = flat fitted curve, though single readings scatter.
Potency is the fitted concentration of half-maximal effect.

The experiment can be described thus: qHTS for Inhibitors of Cell Surface uPA Generation: Confirmatory Assay for Cherry-picked Compounds. As to conditions: cell surface uPA activity generation, qHTS confirmation; series mostly up to 115 µM. In a few lines: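 RAW 264.7 cells at 4000/well, incubated overnight, then treated with compounds. After 24 h at 37 C, viability was read by ATPlite luminescence. An increase in signal indicates blocked uPA-dependent LF entry.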
On the technique in general: In qHTS, concentration-response curves come from the screen itself.
For `Cc1cc(=O)[nH]c(=S)[nH]1`, the Potency entry was “inactive”.
`O=C(c1cc([N+](=O)[O-])cc([N+](=O)[O-])c1)N(c1ccccn1)c1ccccn1`: the Potency entry was “inactive”.
Consider `COc1ccc(S(=O)(=O)N2CCOCC2)cc1NC(=O)CN1C(=O)NC2(CCCC2)C1=O`, for which the Potency result is “inactive”.
The same measure for `Oc1ccc(/C=N/Nc2cccc(Cl)n2)c(O)c1`: “inactive”.
Next, `COc1ccc2c(c1)c1nnc(SCC(=O)Nc3ccccc3F)nc1n2C`: “inactive”; `CNC(=O)[C@@H]1CCC(=O)N1`: “inactive”; `CCN(CC)S(=O)(=O)c1ccc(C(=O)Nc2nnc(COC)o2)cc1`: “inactive”.
The same measure for `NC(=O)C1CCN(C(=O)c2cccc3ccccc23)CC1`: “inactive”.
For the compound `COc1ccc(NC(=O)CN2C(=O)CSc3ncccc32)cc1`, the Potency entry is “inactive”.
As to `O=C(NC1CCCCC1)C(c1ccco1)N(C(=O)c1csnn1)c1cccc(Cl)c1` (centres undefined), the Potency result was “inactive”.
As to `CCS(=O)(=O)N1CCC(C(=O)NCc2ccc(OC)cc2OC)CC1`, the Potency entry is “inactive”.
The same measure for `c1ccc(C2[C@H]3CN(Cc4cccnc4)[C@H](c4ccccc4)C34CC2(c2ccccc2)C4)cc1` (some centres undefined): “inactive”; for `O=C(CCS(=O)(=O)c1ccc2c(c1)NC(=O)CS2)NCCc1ccc(Cl)cc1`: “inactive”.
The same measure for `CCNc1nc(Nc2ccc(C)c(Cl)c2)c2cnn(C)c2n1`: “inactive”.
For `COC(C[C@H](O)[C@H](C)[C@@H](O)COCc1ccccc1)OC`, the Potency result is “inactive”.
With `COc1cc(N/C(N)=N/c2nc(C)cc(C)n2)cc(OC)c1`, the Potency entry is “inactive”.
Turning to `COc1ccc(C(=O)NCCOC(C)C)cc1OC1CCN(C(C)=O)CC1`, the Potency result is “inactive”.
The same measure for `CCN(C1CCS(=O)(=O)C1)S(=O)(=O)c1ccc2ccccc2c1` (centres undefined): “inactive”; for `Cc1cc(SCc2ccc(Cl)cc2)nc(=O)[nH]1`: “inactive”; for `C[n+]1c2cc(N)ccc2cc2ccc(N)cc21`: “inactive”.
For the compound `CC(=O)NC(=S)Nc1ccc([N+](=O)[O-])cc1C`, the Potency entry is “inactive”.
The same measure for `COCC(=O)N1CCC(n2nccc2NC(=O)c2ccccc2OC)CC1`: “inactive”; for `N/C(=N/OC(=O)c1ccccc1F)c1nonc1N`: “inactive”; for `O=C1C[C@@H]2CCN3C(=O)CCC[C@@H]([C@H]23)[C@H]1Cc1ccccc1`: “inactive”.
Next, `COC(=O)[C@H](CC(C)C)N(Cc1ccccc1)S(=O)(=O)N(Cc1ccc(OC)cc1)[C@@H](CC(C)C)C(=O)OC`: “inactive”; `C=CC(=O)N1C/C(=C/c2ccccc2)C(=O)/C(=C\c2ccccc2)C1`: 26.1 µM (active).
On to `CCCCn1c(N)c(N(Cc2ccccc2OC)C(=O)COc2ccc(C)cc2)c(=O)[nH]c1=O`, for which the Potency entry is “inactive”.
Next, `O=[N+]([O-])c1ccccc1C=NNC(=S)NN=Cc1ccccc1[N+](=O)[O-]`: “inactive”; `C=C(C(=O)O)C1CCC2(C)CCCC(C)(O)C2C1` (centres undefined): “inactive”.
Regarding `CC1(C)CC(=O)C=C(c2ccc3ccccc3c2)C1`, the Potency result is “inactive”.
The same measure for `C[C@@H]1O[C@@H](O[C@@H]2C(=O)c3c(O)cc(O)cc3O[C@H]2c2ccc(O)c(O)c2)[C@H](O)[C@H](O)[C@H]1O`: “inactive”; for `Cc1nc(NC(=O)CSc2nnc(C3CC3)n2C)sc1C(=O)N(C)C`: “inactive”; for `O=C(Cc1ccc(Cl)cc1)NC(=S)Nc1ccccc1O`: “inactive”.
On to `CCOC(=O)c1c(NC(=O)CC2SC(N)=NC2=O)sc2c1CCC(C)C2` (centres undefined), for which the Potency entry is “inactive”.
For the compound `COCCn1nnnc1C(C(C)C)N1CCCC(C)C1` (centres undefined), the Potency entry was “inactive”.
The same measure for `O=C1NCCN1C(=O)N(c1ccccc1)c1ccccc1`: “inactive”; for `CC1=C(C(=O)OCc2ccccc2)C(c2cccc([N+](=O)[O-])c2)NC(=O)N1` (centres undefined): “inactive”; for `Cc1cccc(N2CCN(Cc3ccc(Br)o3)CC2)c1C`: “inactive”.
The same measure for `Nc1nc2ccc(Br)cc2o1`: “inactive”.
